The record followed here is ChEMBL document CHEMBL1201862, “PubChem BioAssay data set” (2004).

In all, about 57,000 sequences went through this assay and about 3,200 (5.6%) were called active. Rule as the data show it: active = GI50 up to about 1.1 µM and inactive = higher. Not all results are given here. Measured potencies and affinities stand elsewhere.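 Briefly, cells in 96-well plates were exposed to five compound concentrations for 48 h, and endpoints were estimated by linear interpolation. Abbreviation: GI50, concentration required for 50% inhibition of growth.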

The test system of this experiment is SF-268. In words: NCI tumour cell line growth inhibition, 48 h.
In the case of “[Bis(aminomethyl)ethylmethylsilane]tetrachloroplatinum(IV), CHEMBL2146192”, the GI50 is 2.43 µM.
The figure for “[Bis(aminomethyl)tetramethylenesilane]tetrachloropaltinum(IV), CHEMBL2146189” is 3.52 µM.
Turning to “[Bis(aminomethyl)dimethylsilane]tetrachloroplatinum(IV), CHEMBL2146190”, the GI50 was 2.74 µM.
The figure for “[Bis(aminomethyl)diethylsilane]tetrachloroplatinum(IV), CHEMBL2146203” is 1.57 µM; for “[Bis(aminomethyl)tetramethylenesilane]dichloropaltinum(II), CHEMBL2146205” it is 21.8 µM.
The figure for “[Bis(aminomethyl)dimethylsilane]dichloroplatinum (II), CHEMBL2146201” is 8.81 µM; for “cis-Bis[[(trimethylsilyl)methyl]amino]tetrachloroplatinum(IV), CHEMBL2146191” it is 13.6 µM.
To “mu-(1,7-nanodiamine-N,N')bis-(cis-aminedichloroplatimum (II)), CHEMBL2146215” belongs 8.97 µM; to CISPLATIN, CHEMBL11359, 0.745 µM; to “[Bis(aminomethyl)pentamethylenesilane]dichloropaltinum(II), CHEMBL2146202”, 3.46 µM.
In turn, “[Bis(aminomethyl)pentamethylenesilane]tetrachloropaltinum(IV), CHEMBL2146204” displayed a GI50 of 3.59 µM.
